TDP1 inh: qHTS Assay for Inhibitors of Tyrosyl-DNA Phosphodiesterase (TDP1). recombinant TDP1, AlphaScreen DNA substrate cleavage. 0.28% of 350,000 active. Potency, µM (highest dose often 130 µM), for the others: at the highest dose activity change, negative = inhibition, hits mostly inhibitors; also: nearly all actives have a fitted effect of over 40% in size
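Recombinant E. coli-expressed Tdp1 (1 nM) preincubated with compound 15 min at RT, then 5'-biotin/3'-phosphotyrosine-FITC DNA substrate (15 nM) added for 5 min. AlphaScreen beads (10 ug/ml) added, 10 min RT; tyrosine-FITC cleavage read as signal loss.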
FEN1 inh: qHTS Assay for the Inhibitors of Human Flap endonuclease 1 (FEN1); P39748; Recombinant FEN1 flap cleavage, fluorescence, 15 min; Potency, µM (series often up to 114 µM), inactives show at the top dose activity change, negative = inhibition, most hits filed as inhibitors; 0.35% of 390,000 active; AID 588795, 2011; also: nearly all actives have a fitted effect of over 65% in size
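Quantitative HTS format: each compound was titrated, incubated with 10 nM nuclease for 15 min at room temperature, then challenged with flap substrate at 50 nM final. Signal change over 15 min gave concentration–effect curves.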
BLM inh: qHTS Assay for Inhibitors of Bloom's syndrome helicase (BLM). recombinant BLM DNA unwinding, fluorescence dequenching. Potency, µM (titrated, usually from 56.1 µM), for inactives: top-dose activity change, negative = inhibition, actives largely listed as inhibitors. 0.2% of 350,000 active. AID 2528, 2010;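 also: plate controls were vehicle for no effect and no enzyme for full effect; nearly all actives have a fitted effect of over 35% in size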
RECQ1 inh: qHTS Assay for Inhibitors of RecQ-Like Dna Helicase 1 (RECQ1); RECQ1 DNA unwinding, red fluorescence kinetic read; ATP-dependent DNA helicase Q1 (Homo sapiens), P46063; AID 2549, 2010; Potency, µM (highest dose often 57.3 µM), for inactives: at the top dose activity, negative = inhibition, most hits filed as inhibitors; 0.54% of 240,000 active;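 also: plate controls were vehicle for no effect and no enzyme for full effect; nearly all actives have a fitted effect of over 30% in size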
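RECQ1T1 50 nM; forked duplex (20 bp + 30-nt ss tails) 200 nM, ATP 2 mM final; pH 8.0, 2 mM MgCl2, 2.5 ug/ml poly(dI-dC); 15 min compound preincubation; discontinuous kinetic read over 2 h at RT.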
APEX1 inh: qHTS Assay for Inhibitors of the Human Apurinic/apyrimidinic Endonuclease 1 (APE1); DNA repair nuclease/redox regulator APEX1 (Homo sapiens), P27695; recombinant APE1, TAMRA/BHQ-2 abasic DNA cleavage fluorescence; Potency, µM (series often up to 65.8 µM), inactives show at the top dose activity change, negative = inhibition, usual class: inhibitors; 0.35% of 350,000 active;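 also: plate controls were vehicle for no effect and reference inhibitor for full effect; nearly all actives have a fitted effect of over 55% in size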
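APE1 at 0.75 nM final was preincubated with compound 15 min at room temperature, then 50 nM double-stranded THF abasic-site substrate (5'-TAMRA/3'-BHQ-2) was added. Fluorescence (ex 525/em 598 nm) was read kinetically; third-minus-first read gave activity.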
Active calls of the source: *; i = inactive; ? = inconclusive; / = no result given; ! = not confirmed by another sample; [ ] = another dose, or the depositor's remark. This is a sample that favours compounds with a hit; in the whole collection about 0.92% have one here. Calls follow the shape of the dose curve; as a rule, active = well fitted curve in the direction sought with a large enough effect; inconclusive = small, poorly fitted or top-dose-only effect, or another doubt; inactive = no such curve, though single readings can be large; an effect the other way counts as inactive or inconclusive. Unless noted, % is scaled to controls: 0 for no effect and ±100 for the full control effect; potency is read from the fitted curve at half-maximal effect.

SMILES | TDP1 inh | FEN1 inh | BLM inh | RECQ1 inh | APEX1 inh
Cn1cnc2c(ncn2[C@@H]2O[C@H](CO)[C@@H](O)[C@H]2O)c1=N | 7% | / | / | i | -1%
CC1=NN(c2ccc(C(=O)OC(C)C)cc2)C(=O)/C1=C\C=C\c1ccco1 | 0% | -9% | -12% | 6% | 8%
COC(=O)c1c(NC(=O)CCCOc2cccc(C)c2)sc2c1CCC2 | 5%[12.3 µM] | 3% | -3% | / | /
S=c1[nH]nc(-c2n[nH]c3c2CCC3)n1/N=C/C=C/c1ccco1 | / | -26% | -7% | 13µM* | ?
CC(=O)Oc1cc(O)c2c(=O)c(OC(C)=O)c(-c3ccc(OC(C)=O)c(OC(C)=O)c3)oc2c1 | / | 2.8µM* | / | / | /
C[n+]1ccc(/C=C/c2ccc(F)cc2)c2ccccc21 | / | -7% | / | / | /
CC(/C=N/n1c(-c2cc(C)[nH]n2)n[nH]c1=S)=C\c1ccco1 | 0% | ? | 0% | 25µM* | -12%
Cc1cnccc1/C=C/c1ccc(N)cc1 | / | 15% | / | / | /
O=C(c1ccccc1)c1ccc2nc(-c3ccco3)c(-c3ccco3)nc2c1 | -8% | ? | 14µM* | ? | ?
O=C1NC(=S)S/C1=C\c1coc2ccccc2c1=O | -2% | -6% | -3% | 20µM* | 6%
COc1ccc(C2Nc3ccccc3C(=O)N2Cc2ccccc2)cc1COc1ccc(F)cc1 (configuration not stated) | 1% | / | / | / | /
COc1cc2nc(Cl)nc(NC(C)C)c2cc1OC | / | -5% | / | / | /
Cc1ccc(CCNC(=O)c2cc3c(s2)-c2ccccc2OC3)cc1 | 40µM* | ? | -17% | / | /
O=C(O)CCc1ccc(-c2cccs2)o1 | 16µM* | -16% | 1% | -21% | ?
CC(C)N(C(=O)CSc1nnc(Cn2nnc3ccccc32)n1C)C(C)C | 8% | -5% | 1% | i | 5%
CCNc1nc(C#N)nc2c1ncn2-c1cccc(Cl)c1 | -1% | / | / | / | /
CC(=O)[C@@H]1[C@H]2[C@H](C(=O)[C@H]3OC[C@@H]2O3)[C@H]2C=Cc3ccccc3N21 | / | / | -16% | 32µM* | -6%
O=C(O)c1[nH]c2ccccc2c1C(c1ccccc1)c1c(C(=O)O)[nH]c2ccccc12 | / | -4% | 6% | / | 49%
O=[N+]([O-])c1cccc(S(=O)(=O)NCCNS(=O)(=O)c2cccc([N+](=O)[O-])c2)c1 | 5% | / | -9% | / | /
C#CCOCCOCCOCCNc1nc(N2CCN(C(=O)[C@H](C(C)C)n3cc(CCO)nn3)CC2)nc(N2CCN(C(=O)[C@H](Cc3ccc(O)cc3)n3cc(CCO)nn3)CC2)n1 | / | -16% | / | / | /
Cc1ccc(-c2ccc(/C=C3/NC(=O)NC3=O)o2)cc1[N+](=O)[O-] | 0% | -21% | -21% | 28µM* | -5%
Nc1ccc(N=Nc2ccccc2)c2ccccc12 | 11% | -9% | -14% | -18% | 56%
CC1=CC(=O)c2ccccc2C1=O | 6% | 1% | 18µM*! | -12% | -3%
CC(=O)N(O)c1ccc(/C=C2\C=Cc3ccccc32)cc1 | / | -19% | / | / | /
Cc1ccc(C(=O)Nc2ccccc2C(=O)NC(Cc2ccccc2)C(=O)O)cc1 (configuration not stated) | 5% | 8% | -4% | i | 11%
SMILES | TDP1 inh | FEN1 inh | BLM inh | RECQ1 inh | APEX1 inh
O=C(CCN1C(=O)/C(=C/c2ccco2)SC1=S)Nc1ccc(O)cc1C(=O)O | / | 35µM* | 29% | / | -5%
COc1cc(/C=C2/C(=O)c3cccc([N+](=O)[O-])c3C2=O)c(Br)cc1O | 1% | ? | -19% | 25µM* | ?
O=c1oc(-c2ccco2)nc2ccccc12 | 0% | 0% | -4% | -11% | -5%
CC(=O)N1CCCc2cc(S(=O)(=O)CCC(=O)N3CCN(c4cccc(C)c4)C(C)C3)ccc21 (configuration not stated) | -5% | 3% | -6% | -3% | ?
CN(C)c1ccc(-c2cc[nH]c(=O)c2N)cc1 | 9% | / | / | / | /
CCN(CC)c1ccc(/C=C/c2ccc3ccc(OC)cc3[n+]2CC)cc1 | / | 35µM* | 2% | / | 1%
O=C(Nc1cnn(Cc2ccc(Cl)cc2Cl)c1)c1noc2c1CCc1ccccc1-2 | 6% | -7% | -7% | / | /
C/C(CCN1CCCc2nc(C)c(C)cc21)=N\OC[C@@H](O)[C@@H]1O[C@@H]2OC(C)(C)O[C@@H]2[C@H]1O | 10%[21 µM] | / | 2%[12.4 µM] | 6%[11.5 µM] | -7%[12.4 µM]
CC(C)(C)OC(=O)C[C@@H]1C/C=C\C[C@H](CC(=O)NCCO)C(=O)N2CCC[C@H]2COC1=O | -14% | -7% | / | / | 6.7µM*
CCN[C@@H]1C[C@H](N)[C@@H](OC2OC(CN)=CCC2N)[C@H](O)[C@H]1O[C@H]1OC[C@](C)(O)[C@H](NC)[C@H]1O (some centres not stated) | / | / | / | / | 1%[21 µM]
COc1cccc(CCc2ccccc2OCC[C@@H]2C[C@@H](O)CN2C)c1 | 13% | / | -4% | -4% | -2%

Screens: PubChem, National Center for Advancing Translational Sciences (NCATS)
